The text below walks through data of ChEMBL document CHEMBL1961873, “Compounds: GSK PKIS; Assays: Nanosyn kinase panel” (2012).

The structures appear in SMILES notation.

For experiment [1], the target named is Sphingosine kinase 1 (Homo sapiens) (UniProt Q9NYA1). The note with it: at 1 µM.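 Note: mean SPHK1 inhibition value reported from the GSK PKIS kinase panel screen.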
Experiment [2] deals with T1, Sphingosine kinase 2 (Homo sapiens) (UniProt Q9NRA0).
T1 sequence (whole entry): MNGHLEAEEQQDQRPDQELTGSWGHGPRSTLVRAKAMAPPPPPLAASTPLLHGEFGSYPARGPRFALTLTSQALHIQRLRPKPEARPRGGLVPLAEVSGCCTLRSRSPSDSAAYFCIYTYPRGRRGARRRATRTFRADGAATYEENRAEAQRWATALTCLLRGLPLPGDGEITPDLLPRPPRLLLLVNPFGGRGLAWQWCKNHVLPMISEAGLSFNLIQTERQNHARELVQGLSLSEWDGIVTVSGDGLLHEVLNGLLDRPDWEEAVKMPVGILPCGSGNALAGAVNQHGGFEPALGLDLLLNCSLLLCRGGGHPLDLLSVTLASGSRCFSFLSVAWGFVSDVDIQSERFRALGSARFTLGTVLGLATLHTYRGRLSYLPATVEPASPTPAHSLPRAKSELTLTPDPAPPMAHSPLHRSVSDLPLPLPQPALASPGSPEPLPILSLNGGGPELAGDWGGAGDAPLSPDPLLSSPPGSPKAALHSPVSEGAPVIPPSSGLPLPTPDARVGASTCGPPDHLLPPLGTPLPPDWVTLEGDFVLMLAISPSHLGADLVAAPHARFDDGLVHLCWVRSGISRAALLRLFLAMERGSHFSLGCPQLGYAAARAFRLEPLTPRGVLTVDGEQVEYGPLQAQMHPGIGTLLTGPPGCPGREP
The settings on record: at 0.1 µM.

Experiment [3] addresses T1, Sphingosine kinase 2 (Homo sapiens). The settings on record: at 1 µM.
The target of experiment [4] is Casein kinase II subunit alpha (Homo sapiens) (UniProt P68400). The settings on record: at 0.1 µM.
Sequence of Casein kinase II subunit alpha (Homo sapiens) (P68400 whole entry, looked up): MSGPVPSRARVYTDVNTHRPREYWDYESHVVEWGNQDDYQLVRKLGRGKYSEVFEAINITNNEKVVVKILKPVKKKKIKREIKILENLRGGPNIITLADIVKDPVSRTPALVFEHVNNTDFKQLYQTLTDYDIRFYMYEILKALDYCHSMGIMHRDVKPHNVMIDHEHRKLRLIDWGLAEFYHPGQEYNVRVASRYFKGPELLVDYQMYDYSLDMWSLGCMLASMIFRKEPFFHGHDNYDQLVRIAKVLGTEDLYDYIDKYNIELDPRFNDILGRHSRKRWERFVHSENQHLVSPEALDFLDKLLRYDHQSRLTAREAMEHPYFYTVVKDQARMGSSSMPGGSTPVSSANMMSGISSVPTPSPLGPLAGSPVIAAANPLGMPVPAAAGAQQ
Experiment [5] has the same target. The note with it: at 1 µM.
The target in experiment [6] is T2, Inhibitor of nuclear factor kappa-B kinase subunit alpha (Homo sapiens) (UniProt O15111).
T2 sequence (whole entry): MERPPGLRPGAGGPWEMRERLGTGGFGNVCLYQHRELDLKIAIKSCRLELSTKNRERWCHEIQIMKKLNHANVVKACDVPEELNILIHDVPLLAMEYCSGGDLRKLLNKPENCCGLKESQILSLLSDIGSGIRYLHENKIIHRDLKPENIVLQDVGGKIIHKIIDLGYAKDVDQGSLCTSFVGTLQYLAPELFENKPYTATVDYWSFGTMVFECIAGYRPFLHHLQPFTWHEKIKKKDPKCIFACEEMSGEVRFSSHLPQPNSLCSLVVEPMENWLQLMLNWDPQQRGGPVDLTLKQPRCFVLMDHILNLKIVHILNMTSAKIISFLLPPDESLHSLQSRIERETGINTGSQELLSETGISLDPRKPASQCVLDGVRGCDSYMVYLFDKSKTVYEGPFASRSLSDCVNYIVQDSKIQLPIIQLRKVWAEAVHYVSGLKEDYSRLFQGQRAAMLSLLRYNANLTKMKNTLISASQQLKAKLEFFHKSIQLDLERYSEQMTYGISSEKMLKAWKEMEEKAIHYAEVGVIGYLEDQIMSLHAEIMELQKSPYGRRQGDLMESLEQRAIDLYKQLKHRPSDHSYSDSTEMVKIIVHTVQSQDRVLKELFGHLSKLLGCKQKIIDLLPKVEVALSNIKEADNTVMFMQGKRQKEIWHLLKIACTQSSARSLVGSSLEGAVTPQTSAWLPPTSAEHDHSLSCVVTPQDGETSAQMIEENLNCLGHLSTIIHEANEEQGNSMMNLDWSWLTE
The settings on record: at 0.1 µM.

Experiment [7] has as its target T2, Inhibitor of nuclear factor kappa-B kinase subunit alpha (Homo sapiens). The note with it: at 1 µM.
Experiment [8] concerns the target T3, Inhibitor of nuclear factor kappa-B kinase subunit beta (Homo sapiens) (UniProt O14920).
T3 sequence (whole entry): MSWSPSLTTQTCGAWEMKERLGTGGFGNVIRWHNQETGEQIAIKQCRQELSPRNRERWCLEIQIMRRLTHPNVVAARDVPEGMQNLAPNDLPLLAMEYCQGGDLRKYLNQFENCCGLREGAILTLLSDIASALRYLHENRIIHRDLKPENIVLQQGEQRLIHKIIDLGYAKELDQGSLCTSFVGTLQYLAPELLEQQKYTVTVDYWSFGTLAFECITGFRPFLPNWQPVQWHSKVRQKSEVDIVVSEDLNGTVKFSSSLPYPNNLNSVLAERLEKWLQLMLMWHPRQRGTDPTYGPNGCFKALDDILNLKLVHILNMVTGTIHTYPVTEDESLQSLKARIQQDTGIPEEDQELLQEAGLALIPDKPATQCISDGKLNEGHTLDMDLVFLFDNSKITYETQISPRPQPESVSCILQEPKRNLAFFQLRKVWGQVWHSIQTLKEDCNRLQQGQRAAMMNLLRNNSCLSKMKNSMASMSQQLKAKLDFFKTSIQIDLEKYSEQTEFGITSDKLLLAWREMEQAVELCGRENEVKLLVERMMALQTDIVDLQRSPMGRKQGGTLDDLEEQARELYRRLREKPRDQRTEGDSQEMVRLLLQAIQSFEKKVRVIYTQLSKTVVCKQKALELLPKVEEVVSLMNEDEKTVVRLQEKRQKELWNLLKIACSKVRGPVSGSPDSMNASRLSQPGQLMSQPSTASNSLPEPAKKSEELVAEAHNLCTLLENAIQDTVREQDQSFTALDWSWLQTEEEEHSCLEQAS
The note with it: at 0.1 µM.

The target of experiment [9] is T3, Inhibitor of nuclear factor kappa-B kinase subunit beta (Homo sapiens). The note with it: at 1 µM.
In experiment [10] the target is T4, Inhibitor of nuclear factor kappa-B kinase subunit epsilon (Homo sapiens) (UniProt Q14164).
T4 sequence (whole entry): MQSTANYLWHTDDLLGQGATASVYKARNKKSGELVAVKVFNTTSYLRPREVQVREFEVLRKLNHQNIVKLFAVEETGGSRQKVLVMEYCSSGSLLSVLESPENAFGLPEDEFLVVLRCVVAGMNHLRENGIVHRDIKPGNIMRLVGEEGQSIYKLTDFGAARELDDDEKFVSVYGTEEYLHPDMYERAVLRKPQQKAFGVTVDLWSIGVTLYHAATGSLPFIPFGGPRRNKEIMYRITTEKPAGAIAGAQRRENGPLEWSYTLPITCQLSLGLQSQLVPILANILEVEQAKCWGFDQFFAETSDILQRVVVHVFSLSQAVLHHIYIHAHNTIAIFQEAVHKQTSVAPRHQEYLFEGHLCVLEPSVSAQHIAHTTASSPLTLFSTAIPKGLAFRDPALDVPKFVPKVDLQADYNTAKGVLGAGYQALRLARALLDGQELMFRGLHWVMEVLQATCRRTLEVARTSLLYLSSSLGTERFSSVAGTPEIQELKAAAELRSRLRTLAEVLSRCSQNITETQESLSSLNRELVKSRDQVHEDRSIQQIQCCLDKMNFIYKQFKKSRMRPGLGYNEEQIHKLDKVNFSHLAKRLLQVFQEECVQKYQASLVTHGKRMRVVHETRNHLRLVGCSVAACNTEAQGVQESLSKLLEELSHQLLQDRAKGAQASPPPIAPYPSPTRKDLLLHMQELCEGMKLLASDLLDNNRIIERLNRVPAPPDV
The note with it: at 0.1 µM.

In experiment [11] the target is T4, Inhibitor of nuclear factor kappa-B kinase subunit epsilon (Homo sapiens). The note with it: at 1 µM.
The target of experiment [12] is T5, Serine/threonine-protein kinase Nek1 (Homo sapiens) (UniProt Q96PY6).
T5 sequence (whole entry): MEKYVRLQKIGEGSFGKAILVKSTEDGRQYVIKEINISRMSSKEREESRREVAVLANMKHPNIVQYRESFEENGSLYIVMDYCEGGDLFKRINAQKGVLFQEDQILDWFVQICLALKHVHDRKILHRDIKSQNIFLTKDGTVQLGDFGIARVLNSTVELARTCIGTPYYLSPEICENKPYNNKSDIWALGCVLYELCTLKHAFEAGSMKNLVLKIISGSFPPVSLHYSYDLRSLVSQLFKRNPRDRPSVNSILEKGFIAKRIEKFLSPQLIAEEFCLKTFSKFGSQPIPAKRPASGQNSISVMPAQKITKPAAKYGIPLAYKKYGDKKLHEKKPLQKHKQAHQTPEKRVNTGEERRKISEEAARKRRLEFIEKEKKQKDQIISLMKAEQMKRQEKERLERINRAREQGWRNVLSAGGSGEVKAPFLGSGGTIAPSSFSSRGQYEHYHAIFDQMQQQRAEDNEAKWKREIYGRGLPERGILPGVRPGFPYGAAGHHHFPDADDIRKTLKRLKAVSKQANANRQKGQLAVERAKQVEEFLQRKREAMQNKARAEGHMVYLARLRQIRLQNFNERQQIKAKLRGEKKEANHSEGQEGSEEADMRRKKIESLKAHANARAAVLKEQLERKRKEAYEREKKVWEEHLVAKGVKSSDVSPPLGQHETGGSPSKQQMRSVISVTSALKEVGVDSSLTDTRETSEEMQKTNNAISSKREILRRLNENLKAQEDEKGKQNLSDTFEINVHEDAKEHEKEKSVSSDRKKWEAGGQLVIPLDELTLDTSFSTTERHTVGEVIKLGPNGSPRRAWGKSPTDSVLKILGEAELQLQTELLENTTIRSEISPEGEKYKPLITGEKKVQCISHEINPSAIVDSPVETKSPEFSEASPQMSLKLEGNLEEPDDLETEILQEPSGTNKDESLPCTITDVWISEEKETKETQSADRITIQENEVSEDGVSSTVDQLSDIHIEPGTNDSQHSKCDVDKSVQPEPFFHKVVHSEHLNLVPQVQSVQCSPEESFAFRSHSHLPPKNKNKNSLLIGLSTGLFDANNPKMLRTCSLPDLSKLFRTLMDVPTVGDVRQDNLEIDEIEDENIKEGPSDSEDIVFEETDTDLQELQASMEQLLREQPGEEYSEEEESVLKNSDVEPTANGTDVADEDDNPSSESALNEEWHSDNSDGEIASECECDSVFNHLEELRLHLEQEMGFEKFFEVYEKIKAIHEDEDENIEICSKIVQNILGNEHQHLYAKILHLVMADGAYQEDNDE
The note with it: at 0.1 µM.

Experiment [13] deals with T5, Serine/threonine-protein kinase Nek1 (Homo sapiens). The settings on record: at 1 µM.
Experiment [14] concerns the target T6, Serine/threonine-protein kinase Nek2 (Homo sapiens) (UniProt P51955).
T6 sequence (whole entry): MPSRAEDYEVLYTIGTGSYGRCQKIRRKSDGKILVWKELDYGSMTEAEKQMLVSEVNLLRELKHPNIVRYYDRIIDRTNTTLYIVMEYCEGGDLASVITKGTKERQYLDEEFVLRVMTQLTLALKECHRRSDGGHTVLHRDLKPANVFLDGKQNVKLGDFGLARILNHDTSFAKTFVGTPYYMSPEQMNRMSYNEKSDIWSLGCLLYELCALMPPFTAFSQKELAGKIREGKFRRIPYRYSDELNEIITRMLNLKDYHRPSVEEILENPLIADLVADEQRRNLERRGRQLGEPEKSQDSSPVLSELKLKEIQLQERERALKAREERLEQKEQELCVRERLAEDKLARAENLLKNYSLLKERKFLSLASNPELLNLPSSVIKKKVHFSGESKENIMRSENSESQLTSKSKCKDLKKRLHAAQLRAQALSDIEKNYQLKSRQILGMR
The settings on record: at 0.1 µM.

The target of experiment [15] is T6, Serine/threonine-protein kinase Nek2 (Homo sapiens). The note with it: at 1 µM.
Experiment [16] has as its target Serine/threonine-protein kinase Nek6 (Homo sapiens) (UniProt Q9HC98). The settings on record: at 0.1 µM.
The target is the same in experiment [17]. The settings on record: at 1 µM.
For experiment [18], the target named is Serine/threonine-protein kinase Nek7 (Homo sapiens) (UniProt Q8TDX7). The settings on record: at 0.1 µM.
Sequence of Serine/threonine-protein kinase Nek7 (Homo sapiens) (Q8TDX7 whole entry, looked up): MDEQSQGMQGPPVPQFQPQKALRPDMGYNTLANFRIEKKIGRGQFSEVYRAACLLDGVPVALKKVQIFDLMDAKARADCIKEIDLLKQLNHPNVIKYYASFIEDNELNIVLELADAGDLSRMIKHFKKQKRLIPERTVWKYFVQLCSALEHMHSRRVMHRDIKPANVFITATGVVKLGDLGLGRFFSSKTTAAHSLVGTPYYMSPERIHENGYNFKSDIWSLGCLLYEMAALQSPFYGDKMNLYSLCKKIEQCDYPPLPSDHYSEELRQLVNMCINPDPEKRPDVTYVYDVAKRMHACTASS
The target is the same in experiment [19]. The settings on record: at 1 µM.
Experiment [20] deals with T7, Serine/threonine-protein kinase Nek9 (Homo sapiens) (UniProt Q8TD19).
T7 sequence (whole entry): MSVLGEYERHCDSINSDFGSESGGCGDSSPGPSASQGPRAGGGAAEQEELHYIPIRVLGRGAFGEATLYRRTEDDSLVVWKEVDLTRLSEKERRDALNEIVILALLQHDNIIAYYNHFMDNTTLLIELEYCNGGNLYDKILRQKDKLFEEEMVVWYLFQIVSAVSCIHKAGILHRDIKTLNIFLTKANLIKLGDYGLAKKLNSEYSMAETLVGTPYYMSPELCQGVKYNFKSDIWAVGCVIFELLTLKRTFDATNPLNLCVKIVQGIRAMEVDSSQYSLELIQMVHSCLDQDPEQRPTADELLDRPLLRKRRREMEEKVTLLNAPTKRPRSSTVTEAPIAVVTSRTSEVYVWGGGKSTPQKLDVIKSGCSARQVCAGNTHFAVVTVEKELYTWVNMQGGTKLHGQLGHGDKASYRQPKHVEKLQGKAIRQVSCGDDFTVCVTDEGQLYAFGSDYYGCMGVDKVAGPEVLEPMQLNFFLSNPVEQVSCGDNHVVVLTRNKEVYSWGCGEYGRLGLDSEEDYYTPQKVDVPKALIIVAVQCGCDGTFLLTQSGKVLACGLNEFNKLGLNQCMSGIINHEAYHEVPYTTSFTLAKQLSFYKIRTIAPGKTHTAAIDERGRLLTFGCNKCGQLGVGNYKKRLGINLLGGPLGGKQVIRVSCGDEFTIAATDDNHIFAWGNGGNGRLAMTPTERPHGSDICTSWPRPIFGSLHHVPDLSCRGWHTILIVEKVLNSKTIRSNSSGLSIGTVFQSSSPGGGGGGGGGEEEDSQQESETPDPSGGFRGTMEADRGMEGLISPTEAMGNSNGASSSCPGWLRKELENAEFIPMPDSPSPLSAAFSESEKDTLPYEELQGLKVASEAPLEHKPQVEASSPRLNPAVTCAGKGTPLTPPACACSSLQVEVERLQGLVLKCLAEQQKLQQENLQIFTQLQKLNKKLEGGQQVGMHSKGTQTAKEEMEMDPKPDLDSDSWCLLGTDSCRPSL
The note with it: at 0.1 µM.

As a reminder, the inhibition is the relative decrease from the control value, in per cent.

Sequence of Serine/threonine-protein kinase Nek6 (Homo sapiens) (Q9HC98 whole entry): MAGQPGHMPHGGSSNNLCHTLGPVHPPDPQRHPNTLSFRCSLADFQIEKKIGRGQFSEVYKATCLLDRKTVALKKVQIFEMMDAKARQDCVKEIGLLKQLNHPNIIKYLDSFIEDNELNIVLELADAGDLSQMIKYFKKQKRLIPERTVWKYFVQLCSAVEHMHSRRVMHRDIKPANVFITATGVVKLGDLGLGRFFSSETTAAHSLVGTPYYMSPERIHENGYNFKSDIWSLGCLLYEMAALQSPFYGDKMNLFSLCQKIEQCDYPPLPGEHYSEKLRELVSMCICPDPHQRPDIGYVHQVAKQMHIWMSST
Sequence of Sphingosine kinase 1 (Homo sapiens) (Q9NYA1 whole entry): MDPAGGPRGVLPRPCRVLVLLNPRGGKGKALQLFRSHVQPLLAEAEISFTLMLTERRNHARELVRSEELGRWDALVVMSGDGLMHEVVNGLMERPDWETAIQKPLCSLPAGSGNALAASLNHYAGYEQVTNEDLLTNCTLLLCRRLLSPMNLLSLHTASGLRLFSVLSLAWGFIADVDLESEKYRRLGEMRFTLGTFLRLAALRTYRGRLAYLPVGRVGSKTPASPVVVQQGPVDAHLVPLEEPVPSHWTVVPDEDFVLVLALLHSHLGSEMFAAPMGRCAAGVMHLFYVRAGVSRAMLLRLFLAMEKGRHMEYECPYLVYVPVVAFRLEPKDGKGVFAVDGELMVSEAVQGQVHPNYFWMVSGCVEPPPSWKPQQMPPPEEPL

Regarding `CCS(=O)(=O)c1ccc(OC)c(Nc2ncc(-c3ccccc3Cl)o2)c1`, the inhibition in experiment [1] was -2.06%; in [2], 0%; in experiment [3] it was -1.74%; in experiment [4], 3.8%; in [5], 23.3%; in experiment [6] it was 2.45%. Also, the inhibition in experiment [7] is 3.42%; in [8] it was 1.4%; in experiment [9], -0.23%; in experiment [10] it was 3.21%; in experiment [11], 2.16%; in experiment [12] it was 0.72%. For the same compound, the inhibition in experiment [13] was 4.41%; in [14], 0.42%; in experiment [15], 0.79%; in experiment [16], 1.4%; in [17], -2.46%; in [18], -0.08%. The inhibition came to 2.67% in experiment [19] and 4.12% in experiment [20].
